Source: PubChem BioAssay (Tox21)
Inconclusive results are not listed. Activity calls are given as the source filed them. Unless noted, calls follow the shape of the dose curve; as a rule, active = well fitted curve in the direction sought with a large enough effect in the repeat runs; inconclusive = weak or mixed curves; inactive = no such curve, though single readings can be large; an effect the other way counts as inactive or inconclusive.

Tests used:
[1] = qHTS assay to identify small molecule agonists of the peroxisome proliferator-activated receptor delta (PPARd) signaling pathway - cell viability counter screen (AID 743211); also: nearly all actives have a fitted effect of over 55% in size
How it was run: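 Read-out: CellTiter-Glo luminescence, 30 min RT, measured in the same wells as the beta-lactamase reporter. Cells: GeneBLAzer PPAR delta UAS-bla HEK293H, 3000 cells/well, compound exposure 17 h at 37C.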

[2] = target: Peroxisome proliferator-activated receptor delta (Homo sapiens) (UniProt Q03181); experiment: qHTS assay to identify small molecule agonists of the peroxisome proliferator-activated receptor delta (PPARd) signaling pathway (AID 743212; calls by dose curve)
How it was run: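 GeneBLAzer UAS-bla HEK293H cells carrying a PPARδ construct were exposed to compounds at 37 °C. Beta-lactamase activity was read by FRET fluorescence after 2 h at room temperature with LiveBLAzer B/G substrate.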

[3] = qHTS assay to identify small molecule antagonists of the peroxisome proliferator-activated receptor delta (PPARd) signaling pathway - cell viability counter screen (AID 743213); also: nearly all actives have a fitted effect of over 50% in size
How it was run: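 Agonist-stimulated (L165041, 300 nM final) HEK293H PPARd UAS-bla cells are exposed to compounds for 17 h at 37 C, and ATP-based luminescence (CellTiter-Glo) from the same wells reports cytotoxicity.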

[4] = target: Peroxisome proliferator-activated receptor delta (Homo sapiens) (UniProt Q03181); experiment: qHTS assay to identify small molecule antagonists of the peroxisome proliferator-activated receptor delta (PPARd) signaling pathway (AID 743215; active = well fitted inhibition curve with a large enough effect in the signal ratio in the repeat runs, not every such curve was filed as active; the % refers to the signal ratio; also: series mostly up to about 62 µM)
How it was run: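 PPARd UAS-bla HEK293H cells were pre-incubated 5 h at 37 C, then given test compounds in DMSO plus agonist L165041 (300 nM final). After 17 h at 37 C, beta-lactamase FRET substrate was added; fluorescence read after 2 h at room temperature.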

[5] = qHTS assay to identify small molecule antagonists of the farnesoid-X-receptor (FXR) signaling pathway - cell viability counter screen (AID 743221; active = well fitted cell-killing curve with a large enough effect in the repeat runs, not every such curve was filed as active; also: nearly all actives have a fitted effect of over 50% in size)
How it was run: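 HEK 293T FXR-bla cells, 5 h pre-incubation; compound + CDCA 50 uM final, 16 h, 37 C; beta-lactamase FRET read first, then CellTiter-Glo luminescence, 30 min RT.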

[6] = target: Vitamin D3 receptor (Homo sapiens) (UniProt P11473); experiment: qHTS assay to identify small molecule agonists of the vitamin D receptor (VDR) signaling pathway (AID 743222; calls by dose curve)
How it was run: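 VDR-bla cells were plated 4 h at 37C/5% CO2, then exposed to compounds in DMSO for 16 h. After LiveBLAzer B/G FRET substrate addition and 2 h at room temperature, beta-lactamase reporter fluorescence was read.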

[7] = target: Vitamin D3 receptor (Homo sapiens) (UniProt P11473); experiment: qHTS assay to identify small molecule antagonists of the vitamin D receptor (VDR) signaling pathway (AID 743223; active = well fitted inhibition curve with a large enough effect in the signal ratio in the repeat runs, not every such curve was filed as active; the % refers to the signal ratio)
How it was run: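 Beta-lactamase reporter read-out: FRET substrate fluorescence after 2 h at room temperature, following 16 h exposure of VDR-bla cells to test compound plus 3 nM (final) 1alpha,25-dihydroxyvitamin D3 agonist at 37C.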

[8] = qHTS assay to identify small molecule agonists of the farnesoid-X-receptor (FXR) signaling pathway - cell viability counter screen (AID 743218); also: nearly all actives have a fitted effect of over 45% in size
How it was run: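 FXR-UAS-bla HEK 293T cells, plated 5 h at 37 C, were exposed to compounds for 16 h at 37 C. CellTiter-Glo was then added to the same wells as the bla readout; luminescence read after 30 min at room temperature.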

[9] = target: Bile acid receptor (Homo sapiens) (UniProt Q96RI1); experiment: qHTS assay to identify small molecule agonists of the farnesoid-X-receptor (FXR) signaling pathway (AID 743220; active = well fitted activation curve with a large enough effect in the signal ratio in the repeat runs, not every such curve was filed as active; the % refers to the signal ratio)
How it was run: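 Beta-lactamase reporter under UAS control in GeneBLAzer FXR HEK 293T cells (5000/well) measured with LiveBLAzer FRET substrate after 2 h at room temperature. Compound exposure lasted 16 h at 37C.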

[10] = target: Bile acid receptor (Homo sapiens) (UniProt Q96RI1); experiment: qHTS assay to identify small molecule antagonists of the farnesoid-X-receptor (FXR) signaling pathway (AID 743217; active = well fitted inhibition curve with a large enough effect in the signal ratio in the repeat runs, not every such curve was filed as active; the % refers to the signal ratio)
How it was run: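 FXR-UAS-bla HEK 293T cells pre-incubated 5 h at 37 °C, then exposed to compounds with chenodeoxycholic acid (50 uM final) for 16 h at 37 °C. Beta-lactamase reporter read by LiveBLAzer B/G FRET substrate fluorescence after 2 h at room temperature.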
% is scaled to controls: 0 for no effect and ±100 for the full control effect.

Chain of Vitamin D3 receptor (Homo sapiens) (P11473 whole entry, looked up): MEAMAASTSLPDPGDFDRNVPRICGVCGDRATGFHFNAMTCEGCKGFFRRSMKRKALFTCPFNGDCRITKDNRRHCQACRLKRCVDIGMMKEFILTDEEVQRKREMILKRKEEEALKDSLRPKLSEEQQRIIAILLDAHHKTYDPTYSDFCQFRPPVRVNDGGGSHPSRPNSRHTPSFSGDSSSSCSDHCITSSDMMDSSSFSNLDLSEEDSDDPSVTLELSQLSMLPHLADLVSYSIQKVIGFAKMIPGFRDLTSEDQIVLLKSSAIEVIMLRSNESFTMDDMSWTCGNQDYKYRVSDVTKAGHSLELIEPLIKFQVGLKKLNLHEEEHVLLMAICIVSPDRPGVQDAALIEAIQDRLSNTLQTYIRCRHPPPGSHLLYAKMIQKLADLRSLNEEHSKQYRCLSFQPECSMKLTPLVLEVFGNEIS
Chain of Peroxisome proliferator-activated receptor delta (Homo sapiens) (Q03181 whole entry, looked up): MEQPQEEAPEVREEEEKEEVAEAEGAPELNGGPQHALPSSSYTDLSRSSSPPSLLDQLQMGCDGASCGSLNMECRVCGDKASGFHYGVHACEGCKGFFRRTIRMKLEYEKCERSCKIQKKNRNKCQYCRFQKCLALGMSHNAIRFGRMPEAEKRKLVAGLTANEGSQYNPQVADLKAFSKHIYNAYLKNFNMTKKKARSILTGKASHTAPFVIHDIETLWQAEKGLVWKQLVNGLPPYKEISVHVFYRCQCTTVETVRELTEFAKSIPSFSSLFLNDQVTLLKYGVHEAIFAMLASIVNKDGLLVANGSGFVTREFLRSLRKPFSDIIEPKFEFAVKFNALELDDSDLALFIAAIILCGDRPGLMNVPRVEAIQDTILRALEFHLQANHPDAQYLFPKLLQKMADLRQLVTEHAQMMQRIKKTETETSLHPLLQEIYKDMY
Chain of Bile acid receptor (Homo sapiens) (Q96RI1 whole entry, looked up): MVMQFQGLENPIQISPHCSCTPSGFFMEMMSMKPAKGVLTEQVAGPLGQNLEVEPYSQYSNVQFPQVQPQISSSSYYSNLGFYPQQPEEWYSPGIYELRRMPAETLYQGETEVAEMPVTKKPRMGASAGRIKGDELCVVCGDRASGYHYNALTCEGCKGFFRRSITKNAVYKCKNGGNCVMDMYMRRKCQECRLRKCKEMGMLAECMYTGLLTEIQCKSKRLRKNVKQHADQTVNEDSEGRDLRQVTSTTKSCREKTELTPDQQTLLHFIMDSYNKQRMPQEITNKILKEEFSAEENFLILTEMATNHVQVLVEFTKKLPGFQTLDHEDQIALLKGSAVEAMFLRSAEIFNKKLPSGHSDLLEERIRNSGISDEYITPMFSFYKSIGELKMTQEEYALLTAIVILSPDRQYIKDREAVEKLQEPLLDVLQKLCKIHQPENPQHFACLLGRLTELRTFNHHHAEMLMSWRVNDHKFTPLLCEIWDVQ

CC12CCC(CC1=O)C2(C)C (stereo not given)
inactive: Potency [1] | outcome [2] | Potency [3] | outcome [4] | Potency [5] | outcome [6] | outcome [7]

CC(C)COC(=O)c1ccccc1O
inactive: Potency [1] | outcome [2] | Potency [3] | outcome [4] | outcome [8] | Potency [5] | outcome [6] | outcome [7]

COc1ccc(N=[N+]([O-])c2ccc(OC)cc2)cc1
inactive: Potency [1] | outcome [2] | Potency [3] | Potency [5] | outcome [6] | outcome [7]

CCN1CCCC(OC(=O)C(c2ccccc2)c2ccccc2)C1 (stereo not given)
inactive: Potency [1] | outcome [2] | Potency [3] | outcome [4] | outcome [9] | Potency [5]

CSc1ccc(C=O)cc1
inactive: Potency [1] | outcome [2] | Potency [3] | outcome [4] | Potency [5] | outcome [6] | outcome [7]

Cc1cc(C)cc(OCC2CNC(=O)O2)c1 (stereo not given)
inactive: Potency [1] | outcome [2] | Potency [3] | outcome [10] | outcome [8] | outcome [9] | Potency [5] | outcome [6] | outcome [7]

CC(C)c1cccc(O)c1
inactive: Potency [1] | outcome [2] | Potency [3] | outcome [4] | outcome [8] | outcome [6] | outcome [7]

CC1=CCC2C(C1)C2(C)C (stereo not given)
inactive: Potency [1] | outcome [2] | Potency [3] | outcome [10] | outcome [9] | Potency [5] | outcome [6]

CO[Si](OC)(OC)OC
inactive: Potency [1] | outcome [2] | Potency [3] | outcome [4] | outcome [8] | Potency [5] | outcome [6] | outcome [7]

CCN(CC)C(=O)c1ccc(O)c(OC)c1
inactive: Potency [1] | outcome [2] | Potency [3] | outcome [4] | Potency [5] | outcome [6]

C[C@H](O)C(=O)Nc1c(I)c(C(=O)NC(CO)CO)c(I)c(C(=O)NC(CO)CO)c1I
inactive: Potency [1] | outcome [2] | Potency [3] | outcome [4] | Potency [5] | outcome [6] | outcome [7]

COc1ccc(NC(C)=O)cc1
inactive: Potency [1] | outcome [2] | Potency [3] | outcome [4] | Potency [5] | outcome [6] | outcome [7]

C=C(C)C(=O)OCCCCCCCCCCCCCCCCCC
inactive: Potency [1] | outcome [2] | Potency [3] | outcome [4] | outcome [8] | Potency [5] | outcome [6] | outcome [7]

CCc1cc(S(=O)(=O)O)c2cc(C(C)C)cccc1-2
inactive: Potency [1] | outcome [2] | Potency [3] | outcome [4] | outcome [8] | Potency [5] | outcome [7]

COc1cccc(Br)c1
inactive: Potency [1] | outcome [2] | Potency [3] | outcome [4] | Potency [5] | outcome [6]

NC(=S)Nc1cccc2ccccc12
inactive: activity change, negative = cytotoxicity [1] -1.16% [at 5.95 µM] | activation [2] -6.49% [at 5.95 µM] | viability change, negative = cytotoxic [3] 5.98% [at 6.26 µM] | ratio activity, negative = inhibition [4] -0.221% [at 6.26 µM] | activity change, negative = cytotoxicity [5] 8.25% [at 5.95 µM] | activation [6] 4.28% [at 6.01 µM] | activity change, negative = inhibition [7] -15.5% [at 6.95 µM]

CC(=O)c1ccc(C)cc1
inactive: Potency [1] | outcome [2] | Potency [3] | outcome [4] | outcome [8] | Potency [5] | outcome [6] | outcome [7]

OC/C=C/c1ccccc1
inactive: Potency [1] | outcome [2] | Potency [3] | outcome [8] | Potency [5] | outcome [6] | outcome [7]

CCCCCOC(=O)Nc1nc(=O)n([C@@H]2O[C@H](C)[C@@H](O)[C@H]2O)cc1F
inactive: Potency [1] | outcome [2] | Potency [3] | outcome [8] | Potency [5] | outcome [6] | outcome [7]

C=C(C)C1CC=C(C)C(O)C1 (stereo not given)
inactive: Potency [1] | outcome [2] | Potency [3] | outcome [4] | Potency [5]

NC(=O)Nc1nc2ccccc2[nH]1
inactive: Potency [1] | outcome [2] | outcome [4] | outcome [10] | outcome [8] | outcome [9] | Potency [5] | outcome [6] | outcome [7]

CCCCCCCCN(C)CCCCCCCC
inactive: Potency [1] | outcome [2] | outcome [4] | outcome [8] | Potency [5] | outcome [6] | outcome [7]

CCn1cc(C(=O)O)c(=O)c2cc(F)c(N3CCN(C)CC3)cc21
inactive: Potency [1] | outcome [2] | outcome [4] | outcome [8] | Potency [5]

CNC(=O)c1c(I)c(NC(=O)CCCCC(=O)Nc2c(I)c(C(=O)O)c(I)c(C(=O)NC)c2I)c(I)c(C(=O)O)c1I
inactive: Potency [1] | Potency [3] | outcome [4] | outcome [10] | outcome [9] | Potency [5] | outcome [6] | outcome [7]

COC(C(=O)O)c1ccccc1 (stereo not given)
inactive: Potency [1] | Potency [3] | outcome [4] | outcome [10] | outcome [8] | outcome [9] | Potency [5] | outcome [6] | outcome [7]

CC/C=C\C#N
inactive: Potency [1] | outcome [2] | Potency [5]

NC(CS)C(=O)O (stereo not given)
inactive: Potency [1] | outcome [2] | outcome [4] | outcome [8] | Potency [5] | outcome [6]

C1COCCO1
inactive: Potency [1] | Potency [3] | outcome [4] | outcome [10] | outcome [9] | Potency [5] | outcome [6] | outcome [7]

CCCC=O
inactive: Potency [1] | outcome [2] | outcome [4] | outcome [8] | Potency [5] | outcome [6]

CCCCCCCCCCCCCCCCCC(=O)OCCCCCCCCCCCCCC(C)C
inactive: Potency [1] | outcome [2] | outcome [4] | outcome [8] | Potency [5] | outcome [6] | outcome [7]

CC(=O)NC(Cc1ccccc1)C(=O)O (stereo not given)
inactive: Potency [1] | Potency [3] | outcome [4] | outcome [8] | outcome [9] | outcome [6] | outcome [7]
